# Results: PubChem BioAssay (NCATS)
# “And” between values parts separate entries of the source, which are not always exact repeats. Identical values can stand only once. Records with an inconclusive call do not appear. Where a call stands in place of a potency, no number is given. The source made the active and inactive calls. The call rests on the fitted dose curve; in most records, active means well fitted curve in the direction sought with a large enough effect; inconclusive means small, poorly fitted or top-dose-only effect, or another doubt; inactive means no such curve, though single readings can be large; an effect the other way counts as inactive or inconclusive.
# Assay: qHTS of pediatric cancer cell lines to identify multiple opportunities for drug repurposing: Primary screen for NB-EBc1 cells (AID 1347095)
# Conditions: NB-EBc1 neuroblastoma viability, CellTiter-Glo luminescence, 48 h; series mostly up to 46 µM
# Outline: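 ATP-based luminescence (CellTiter-Glo) quantifies viability after a 48-hour exposure. Compounds are dosed across 8 or 11 final concentrations; DMSO and 2.3 µM bortezomib serve as controls.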
# Potency means the concentration at half of the fitted maximal effect.
row,Structure (SMILES),Potency
1,Cc1cc2c(C(C)C)c(O)c(O)c(C=O)c2c(O)c1-c1c(C)cc2c(C(C)C)c(O)c(O)c(C=O)c2c1O,3.76 µM (active) and 2.96 µM (active)
2,NS(=O)(=O)c1cc2c(cc1Cl)NC=NS2(=O)=O,inactive
3,COc1cc2c(cc1OC)CN(CCc1ccc(NC(=O)c3cccc4c(=O)c5cccc(OC)c5[nH]c34)cc1)CC2,inactive
4,CC1(C)SCCN(S(=O)(=O)c2ccc(OCC#CCO)cc2)[C@@H]1C(=O)NO,inactive
5,CCCc1nc2c(C)cc(-c3nc4ccccc4n3C)cc2n1Cc1ccc(-c2ccccc2C(=O)O)cc1,inactive
6,CC(C)NCC(O)COc1ccc(COCCOC(C)C)cc1 (stereo not given),inactive
7,NCCc1ccc(O)c(O)c1,inactive
8,Oc1ccc(C2CNCCc3c2cc(O)c(O)c3Cl)cc1 (stereo not given),inactive
9,CCC(C)n1ncn(-c2ccc(N3CCN(c4ccc(OC[C@H]5CO[C@](Cn6cncn6)(c6ccc(Cl)cc6Cl)O5)cc4)CC3)cc2)c1=O (stereo not given in full),1.05 µM (active)
10,CCc1ccc(CCOc2ccc(CC3SC(=O)NC3=O)cc2)nc1 (stereo not given),inactive
11,O=c1n(CCCN2CCN(c3cccc(Cl)c3)CC2)nc2ccccn12,inactive
12,CNC(=O)c1ccc(N2C(=S)N(c3ccc(C#N)c(C(F)(F)F)c3)C(=O)C2(C)C)cc1F,inactive
13,Cc1cnc(NC(=O)C2=C(O)c3ccccc3S(=O)(=O)N2C)s1,inactive
14,Nc1ccc(S(=O)(=O)Nc2ccnn2-c2ccccc2)cc1,inactive
15,NC(=O)c1cnccn1,inactive
16,CCCCNc1cc(C(=O)O)cc(S(N)(=O)=O)c1Oc1ccccc1,inactive
17,Cc1ccccc1C(OCCN(C)C)c1ccccc1 (stereo not given),inactive
18,Cc1[nH]c(=O)c(C#N)cc1-c1ccc2nccn2c1,inactive

row,Structure (SMILES),Potency
1,OC(CCN1CCCCC1)(c1ccccc1)C1CC2C=CC1C2 (stereo not given),inactive
2,NC(=O)c1ccc(I)c([N+](=O)[O-])c1,inactive
3,CC(c1cc2ccccc2s1)N(O)C(N)=O (stereo not given),inactive
4,O=C1CCC(N2C(=O)c3ccccc3C2=O)C(=O)N1 (stereo not given),inactive
5,O=C(O)COCCN1CCN(C(c2ccccc2)c2ccc(Cl)cc2)CC1 (stereo not given),inactive
6,Cc1ccc(-n2nc(C(C)(C)C)cc2NC(=O)Nc2ccc(OCCN3CCOCC3)c3ccccc23)cc1,inactive
7,CC(C)(Sc1ccc(CCN(CCCCC2CCCCC2)C(=O)NC2CCCCC2)cc1)C(=O)O,20.9 µM (active)
8,Clc1cccc(Cl)c1NC1=NCCN1,inactive
9,CC(C[N+](C)(C)C)OC(N)=O (stereo not given),inactive
10,CS(=O)(=O)c1cccc(CNc2nc(Nc3ccc4c(c3)CCC(=O)N4)ncc2C(F)(F)F)c1,14.8 µM (active)
11,CC(=O)Oc1ccccc1C(=O)O,inactive
12,O=C(O)CCc1ccc(NCc2cccc(Oc3ccccc3)c2)cc1,inactive
13,CC(C)(C)NCC(O)c1ccc(O)c(CO)c1 (stereo not given),inactive
14,c1ccc([C@H]2CN3CCSC3=N2)cc1,inactive
15,C[C@]12CCC(=O)C=C1CC[C@@H]1[C@@H]2[C@@H](O)C[C@@]2(C)[C@H]1CC[C@]2(O)C(=O)CO,inactive
16,CNC[C@H](O)c1cccc(O)c1,inactive
17,N[C@@H]1CONC1=O,inactive

# Assay: qHTS of pediatric cancer cell lines to identify multiple opportunities for drug repurposing: Primary screen for U-2 OS cells (AID 1347096); further: nearly all actives have a fitted effect of over 50% in size
# Conditions: U-2 OS viability, CellTiter-Glo luminescence, 48 h; series mostly up to 46 µM
# Outline: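 Cells (500-1,000/well) in growth media were settled 5 h at 37 degrees C, then given compounds for 48 h. Viability was read as CellTiter-Glo luminescence. Primary runs used MIPE at 11 points (0.78 nM-46 µM) and NPC at 8 points (0.59 nM-46 µM); follow-ups used 11 points.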
row,Structure (SMILES),Potency
1,Cc1cc2c(C(C)C)c(O)c(O)c(C=O)c2c(O)c1-c1c(C)cc2c(C(C)C)c(O)c(O)c(C=O)c2c1O,inactive
2,NS(=O)(=O)c1cc2c(cc1Cl)NC=NS2(=O)=O,inactive
3,COc1cc2c(cc1OC)CN(CCc1ccc(NC(=O)c3cccc4c(=O)c5cccc(OC)c5[nH]c34)cc1)CC2,inactive
4,CC1(C)SCCN(S(=O)(=O)c2ccc(OCC#CCO)cc2)[C@@H]1C(=O)NO,inactive
5,CCCc1nc2c(C)cc(-c3nc4ccccc4n3C)cc2n1Cc1ccc(-c2ccccc2C(=O)O)cc1,inactive
6,CC(C)NCC(O)COc1ccc(COCCOC(C)C)cc1 (stereo not given),inactive
7,NCCc1ccc(O)c(O)c1,inactive
8,Oc1ccc(C2CNCCc3c2cc(O)c(O)c3Cl)cc1 (stereo not given),inactive
9,CCC(C)n1ncn(-c2ccc(N3CCN(c4ccc(OC[C@H]5CO[C@](Cn6cncn6)(c6ccc(Cl)cc6Cl)O5)cc4)CC3)cc2)c1=O (stereo not given in full),inactive
10,CCc1ccc(CCOc2ccc(CC3SC(=O)NC3=O)cc2)nc1 (stereo not given),inactive
11,O=c1n(CCCN2CCN(c3cccc(Cl)c3)CC2)nc2ccccn12,inactive
12,CNC(=O)c1ccc(N2C(=S)N(c3ccc(C#N)c(C(F)(F)F)c3)C(=O)C2(C)C)cc1F,inactive
13,Cc1cnc(NC(=O)C2=C(O)c3ccccc3S(=O)(=O)N2C)s1,inactive
14,Nc1ccc(S(=O)(=O)Nc2ccnn2-c2ccccc2)cc1,inactive
15,NC(=O)c1cnccn1,inactive
16,CCCCNc1cc(C(=O)O)cc(S(N)(=O)=O)c1Oc1ccccc1,inactive
17,Cc1ccccc1C(OCCN(C)C)c1ccccc1 (stereo not given),inactive
18,Cc1[nH]c(=O)c(C#N)cc1-c1ccc2nccn2c1,inactive

row,Structure (SMILES),Potency
1,OC(CCN1CCCCC1)(c1ccccc1)C1CC2C=CC1C2 (stereo not given),inactive
2,NC(=O)c1ccc(I)c([N+](=O)[O-])c1,inactive
3,CC(c1cc2ccccc2s1)N(O)C(N)=O (stereo not given),inactive
4,O=C1CCC(N2C(=O)c3ccccc3C2=O)C(=O)N1 (stereo not given),inactive
5,O=C(O)COCCN1CCN(C(c2ccccc2)c2ccc(Cl)cc2)CC1 (stereo not given),inactive
6,Cc1ccc(-n2nc(C(C)(C)C)cc2NC(=O)Nc2ccc(OCCN3CCOCC3)c3ccccc23)cc1,inactive
7,CC(C)(Sc1ccc(CCN(CCCCC2CCCCC2)C(=O)NC2CCCCC2)cc1)C(=O)O,inactive
8,Clc1cccc(Cl)c1NC1=NCCN1,inactive
9,CC(C[N+](C)(C)C)OC(N)=O (stereo not given),inactive
10,CS(=O)(=O)c1cccc(CNc2nc(Nc3ccc4c(c3)CCC(=O)N4)ncc2C(F)(F)F)c1,18.7 µM (active)
11,CC(=O)Oc1ccccc1C(=O)O,inactive
12,O=C(O)CCc1ccc(NCc2cccc(Oc3ccccc3)c2)cc1,inactive
13,CC(C)(C)NCC(O)c1ccc(O)c(CO)c1 (stereo not given),inactive
14,c1ccc([C@H]2CN3CCSC3=N2)cc1,inactive
15,C[C@]12CCC(=O)C=C1CC[C@@H]1[C@@H]2[C@@H](O)C[C@@]2(C)[C@H]1CC[C@]2(O)C(=O)CO,inactive
16,CNC[C@H](O)c1cccc(O)c1,inactive
17,N[C@@H]1CONC1=O,inactive
